Measured values taken from ChEMBL document CHEMBL3988442, “University of Dundee, Small-Polar-MMV Screening Library” (2021).
Among all 66,000 compounds or so, about 960 (1.5%) showed an effect of 50% or more. Many of the other results were omitted from the sample, so strong results are more common in it than they were.

Tested on: Trypanosoma brucei
Test: Trypanosoma brucei 72 hour study
Assay type: functional, organism-based
Parameters: scale not given: in the data most compounds retested in dose-response had high values

Question: With CN1CCN(CCO)C(=O)C12CCN(Cc1ccsc1)CC2.O=C(O)C(F)(F)F.O=C(O)C(F)(F)F as the compound, how does the “Percent Effect” value (30.3 µM, […]) read?
Answer: The value was -7.984%.

Question: Which “Percent Effect” value (30 µM, 30.03 µM) does the source give for CN(C(=O)[C@H]1CSCN1C(=O)OC(C)(C)C)C1CC1 here?
Answer: Its value is -17.54%.

Question: For Cn1nc2c(cc1=O)CN(Cc1coc(-c3ccccc3)n1)CC2, which “Percent Effect” value (30.3 µM, […]) is on record?
Answer: The value was -6.992%.

Question: With Cn1nc2c(cc1=O)CN(Cc1coc(-c3cccc(F)c3)n1)CC2 as the compound, how does the “Percent Effect” value (30.3 µM, […]) read?
Answer: Its value is 75.84%.

Question: How did the “Percent Effect” value (30.3 µM, […]) turn out when Cn1nc2c(cc1=O)CN(Cc1coc(-c3ccc(F)cc3)n1)CC2 was run?
Answer: The value was 21.89%.

Question: CN1CCN(c2ccc(F)cc2NC(=O)NCc2ccon2)CC1 was tested. Which “Percent Effect” value (30.3 µM, […]) did it give?
Answer: Its value is -94.37%.

Question: For Cc1nccn1CC1CCN(C(=O)Cc2ccccc2)CC1, which “Percent Effect” value (30 µM, 30.03 µM) is on record?
Answer: The value was -11.09%.

Question: For CC(C)N(C)Cc1cnc2n1CCN(Cc1ccsc1)C2.O=C(O)C(F)(F)F.O=C(O)C(F)(F)F, which “Percent Effect” value (30.3 µM, […]) is on record?
Answer: The value was -0.145%.

Question: With Cc1cc(-c2nccs2)nc(C2CCN(Cc3ccc(F)cc3)CC2)n1.Cl as the compound, how does the “Percent Effect” value (30.3 µM, […]) read?
Answer: Its value is -1.786%.

Question: What does the source list for CC(C)(C)c1cc(NC(=O)CN2CCc3cncnc3C2)on1?
Answer: Percent Effect (30.3 µM, […]): 8.588%; Percent Effect (10 mM, 10 mM as filed; unlikely as a test dose): -38.22%

Question: For Cc1cc(NC(=O)CN2CCc3cncnc3C2)on1, which “Percent Effect” value (30.3 µM, […]) is on record?
Answer: The value was 8.362%.

Question: And the “Percent Effect” value (10 mM, 10 mM as filed; unlikely as a test dose)?
Answer: The value was -44.64%.

Question: For CC(C)c1cc(NC(=O)CN2CCc3cncnc3C2)on1, which “Percent Effect” value (30 µM, 30.03 µM) is on record?
Answer: The value was 51%.

Question: COC[C@@H]1CCC[C@@]12CN(Cc1ccco1)CCO2.O=C(O)C(F)(F)F was tested. Which “Percent Effect” value (30 µM, 30.03 µM) did it give?
Answer: Its value is -1.793%.

Question: CCn1cc(N2Cc3nc(N4CCCC4)ncc3C2=O)cn1 was tested. Which “Percent Effect” value (30.3 µM, […]) did it give?
Answer: Its value is -27.06%.

Question: Which “Percent Effect” value (30 µM, 30.03 µM) does the source give for CC(C)c1nccn1C(C)C(=O)N1CCN(c2ccccc2Cl)CC1 (centres undefined) here?
Answer: Its value is 16.25%.

Question: Which “Percent Effect” value (30 µM, 30.03 µM) does the source give for Cc1cccnc1N1CCN(C(=O)C(C)n2ccnc2C(C)C)CC1 (centres undefined) here?
Answer: The value was 78.55%.

Question: For Cc1cc(N2CCN(C(=O)C(C)n3ccnc3C(C)C)CC2)cc(C)n1 (centres undefined), which “Percent Effect” value (30 µM, 30.03 µM) is on record?
Answer: The value was -26.06%.

Question: How did the “Percent Effect” value (30 µM, 30.03 µM) turn out when CN(C)CC1CN(C(=O)CCc2ccccc2)Cc2nccn2C1.O=C(O)C(F)(F)F (centres undefined) was run?
Answer: The value was -27.78%.

Question: O=C1O[C@@H]2CN(Cc3ccncc3)C[C@@H]2N1CCCN1CCOCC1 was tested. Which “Percent Effect” value (30 µM, 30.03 µM) did it give?
Answer: The value was -21.02%.

Question: With O=C1O[C@@H]2CN(CCc3ccccc3)C[C@@H]2N1CCCN1CCOCC1 as the compound, how does the “Percent Effect” value (30 µM, 30.03 µM) read?
Answer: The value was -26.55%.

Question: O=C1O[C@@H]2CN(Cc3ccccc3)C[C@@H]2N1CCCN1CCOCC1 was tested. Which “Percent Effect” value (30 µM, 30.03 µM) did it give?
Answer: The value was 65.91%.

Question: CC(C)CC(=O)N1CC[C@@H]2[C@H](CC1)N(Cc1cccnc1)CCS2(=O)=O.O=C(O)C(F)(F)F.O=C(O)C(F)(F)F was tested. Which “Percent Effect” value (30.3 µM, […]) did it give?
Answer: Its value is -39.88%.

Question: For Cc1cccc(CN(Cc2ccccn2)Cc2ncc(C(C)(C)C)o2)c1, which “Percent Effect” value (30.3 µM, […]) is on record?
Answer: The value was 99.39%.

Question: For CCN(Cc1cccc(Cl)c1)Cc1ncc(C(C)(C)C)o1, which “Percent Effect” value (30.3 µM, […]) is on record?
Answer: The value was -76.17%.

Question: How did the “Percent Effect” value (30.3 µM, […]) turn out when Cc1cccc(CN(Cc2ccccn2)S(=O)(=O)N(C)C)c1 was run?
Answer: Its value is 5.656%.

Question: CCN(CCSc1ccccc1)C(=O)c1cn([C@H]2CC[C@@H](N)CC2)nn1 was tested. Which “Percent Effect” value (30.3 µM, […]) did it give?
Answer: Its value is -71.42%.

Question: Cc1ccc(SCCN(C)C(=O)c2cn([C@H]3CC[C@@H](N)CC3)nn2)cc1 was tested. Which “Percent Effect” value (30.3 µM, […]) did it give?
Answer: The value was -119%.

Question: Which “Percent Effect” value (30.3 µM, […]) does the source give for Cc1ccc(SCCCNC(=O)c2cn([C@H]3CC[C@@H](N)CC3)nn2)cc1 here?
Answer: The value was 59.21%.

Question: What does the source list for CCCc1nc(CN2CCCCC2Cn2cncn2)cs1 (centres undefined)?
Answer: Percent Effect (30.3 µM, […]): 101.4%; Percent Effect (10 mM, 10 mM as filed; unlikely as a test dose): -40.08%

Question: Which “Percent Effect” value (30 µM, 30.03 µM) does the source give for CC(C)c1nc(CN2CCCCC2)cs1 here?
Answer: The value was 11.44%.

Question: With CN(C)C(=O)Cc1nc(CN2CCCCC2Cn2cncn2)cs1 (centres undefined) as the compound, how does the “Percent Effect” value (30.3 µM, […]) read?
Answer: The value was -54.68%.

Question: With CN(C)C(=O)Cc1nc(CN2CCCC2Cn2cccn2)cs1 (centres undefined) as the compound, how does the “Percent Effect” value (30.3 µM, […]) read?
Answer: Its value is -75.86%.

Question: With CC(C)c1nc(CN2CCCCC2Cn2cncn2)cs1 (centres undefined) as the compound, how does the “Percent Effect” value (30.3 µM, […]) read?
Answer: Its value is 7.247%.

Question: And the “Percent Effect” value (10 mM, 10 mM as filed; unlikely as a test dose)?
Answer: Its value is -40.32%.

Question: For CC(=O)Nc1nc(CN2CCCCC2Cn2cccn2)cs1 (centres undefined), which “Percent Effect” value (30 µM, 30.03 µM) is on record?
Answer: The value was 16.1%.

Question: For CCCc1nc(CN2CCCC2Cn2cccn2)cs1 (centres undefined), which “Percent Effect” value (30.3 µM, […]) is on record?
Answer: Its value is 100.2%.

Question: Which “Percent Effect” value (30.3 µM, […]) does the source give for CC(C)c1nc(CN2CCCC2CN2CCCC2)cs1 (centres undefined) here?
Answer: Its value is 99.84%.

Question: How did the “Percent Effect” value (30.3 µM, […]) turn out when CC(=O)Nc1nc(CN2CCCC2Cn2cccn2)cs1 (centres undefined) was run?
Answer: Its value is 98.13%.

Question: CC(=O)Nc1nc(CN2CCCC2Cn2cncn2)cs1 (centres undefined) was tested. Which “Percent Effect” value (30 µM, 30.03 µM) did it give?
Answer: Its value is 3.686%.

Question: With CCCc1nc(CN2CCCC2Cn2cncn2)cs1 (centres undefined) as the compound, how does the “Percent Effect” value (30 µM, 30.03 µM) read?
Answer: The value was 2.721%.

Question: CN(C)C(=O)Cc1nc(CN2CCCCC2Cn2cccn2)cs1 (centres undefined) was tested. Which “Percent Effect” value (30 µM, 30.03 µM) did it give?
Answer: Its value is -14.9%.

Question: CN(C)Cc1nc(-n2cnc(C(=O)NCC3CC3)c2)n2ccccc12 was tested. Which “Percent Effect” value (30.3 µM, […]) did it give?
Answer: The value was -8.964%.

Question: With CN1C(=O)CC(C(=O)O)C12CCN(c1ccc3ccccc3n1)CC2 (centres undefined) as the compound, how does the “Percent Effect” value (30 µM, 30.03 µM) read?
Answer: The value was -0.482%.

Question: How did the “Percent Effect” value (30.3 µM, […]) turn out when COc1ccc(CC(=O)N2CC(=O)NCC(C)(C)C2)cc1 was run?
Answer: Its value is -15.32%.

Question: For O=C(NC[C@@H]1C[C@@H]2CN(C(=O)CO)C[C@H]2O1)c1ccsc1, which “Percent Effect” value (30.3 µM, […]) is on record?
Answer: Its value is -12.73%.

Question: How did the “Percent Effect” value (30.3 µM, […]) turn out when Cc1nn(C)c(C)c1S(=O)(=O)N1CC[C@@H]2O[C@@H](C)C[C@H]2C1.O=C(O)C(F)(F)F was run?
Answer: The value was 5.348%.
